Data taken from PubChem BioAssay.
Where “and” joins values, the source holds several entries; their conditions need not be identical. Identical values can stand only once. Records with an inconclusive call do not appear. Where a structure was tested more than once in an assay, its records may differ in their call. Calls of active or inactive are those of the source. Unless noted, how the calls were made is not given here.

Tests used:
[1] = GFP-Q80 aggregate reduction, neuronal-like cells, cell-based, NGF-treated PC12, GFPQ80 (AID 1614); details: PC12 NGF-treated GFP-polyQ80 inclusion reduction;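 further: lower means fewer inclusions and 0 means no inclusions at all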
[2] = compounds altering circadian rhythm period length – cell-based, LOPAC library, luminescence reporter (AID 2774); details: circadian reporter cells, at 7 µM, actives lie on both sides;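 further: values are relative to mean of DMSO wells on each plate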
[3] = test system: Hepatitis C virus NS3 helicase; assay: blockers of NS3h binding to ssDNA – biochemical, fluorescence polarization, LOPAC1280 library, primary screen (AID 687035; in the data active means inhibition above about 37%); details: Purified HCV NS3 helicase, Cy5-dT15 ssDNA binding fluorescence polarization; stronger effect = higher value; concentration not given here
[4] = compounds altering Cy5-DNA-NS3h complex signal – biochemical, LOPAC1280, artefact control for HCV NS3 helicase inhibitor project (AID 687037); details: Cy5-DNA-NS3h complex fluorescence interference counterscreen
[5] = test system: Neuropilin-2 / VEGF-C interaction (human); assay: small molecules blocking Neuropilin-2/VEGF-C interaction – biochemical, microplate binding format, z-score (AID 743281); details: microplate NRP2/VEGF-C binding assay; stronger effect = lower value
[6] = blockers of cellular phospholipid synthesis – cell-based, LOPAC library, screen 4, primary screen (AID 1347384); details: animal cells, phospholipid biosynthesis inhibition screen; at 10 µM
[7] = target: ATP-dependent translocase ABCB1 (Homo sapiens) (UniProt P08183); assay: P-glycoprotein substrate transport blockade – cell-based (AID 377; in the data active means fluorescence slope change above about 50%); details: MDR1-expressing cells, fluorescent substrate accumulation slope; stronger effect = higher value; concentration not given here
[8] = viability loss in pontine glioma line – cell-based, SU-DIPG-XVII, MIPE5.0, CellTiter-Glo, qHTS, dose response (AID 1347060; cut-off not given, nearly all actives have AC50 up to about 26 µM); details: CellTiter-Glo ATP luminescence
[9] = viability loss in pontine glioma line – cell-based, SU-DIPG-XIII, MIPE4.0, CellTiter-Glo, qHTS, dose response (AID 1347061; cut-off not given, nearly all actives have AC50 up to about 37 µM;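 further: cells exposed to compound for 48 hours before readout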); details: CellTiter-Glo ATP luminescence
[10] = viability loss in pontine glioma line – cell-based, JHH-DIPG-1, MIPE4.0, CellTiter-Glo, qHTS, dose response (AID 1347062; cut-off not given, nearly all actives have AC50 up to about 27 µM); details: JHH-DIPG-1 viability, CellTiter-Glo ATP luminescence
[11] = viability loss in pontine glioma line – cell-based, SU-DIPG-IV, MIPE4.0, CellTiter-Glo, qHTS, dose response (AID 1347063; cut-off not given, nearly all actives have AC50 up to about 30 µM;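 further: compound exposure lasted 48 hours before the viability readout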); details: CellTiter-Glo ATP luminescence
[12] = viability loss in pontine glioma line – cell-based, SU-DIPG-XIII, MIPE5.0, CellTiter-Glo, qHTS, dose response (AID 1347064; cut-off not given, nearly all actives have AC50 up to about 23 µM); details: CellTiter-Glo ATP luminescence
[13] = viability loss in pontine glioma line – cell-based, SU-DIPG-XXV, MIPE5.0, CellTiter-Glo, qHTS, dose response (AID 1347065; cut-off not given, nearly all actives have AC50 up to about 26 µM;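 further: cells exposed to compound for 48 hours before ATP readout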); details: CellTiter-Glo ATP luminescence
[14] = growth inhibition of DIPG cells – cell-based, MIPE4.0 library, CellTiter-Glo luminescence, qHTS (AID 1347066; cut-off not given, nearly all actives have AC50 up to about 30 µM;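 further: cells exposed to compound for 48 hours before readout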); details: SU-DIPG-VI viability, CellTiter-Glo ATP luminescence
[15] = JHH-DIPG-1 glioma cell viability, MIPE5.0 library, CellTiter-Glo luminescence, qHTS (AID 1347067; cut-off not given, nearly all actives have AC50 up to about 26 µM;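 further: cells exposed to compound for 48 hours before readout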); details: JHH-DIPG-1 glioma viability, CellTiter-Glo ATP luminescence
[16] = growth inhibition of DIPG cells – cell-based, MIPE5.0 library, qHTS (AID 1347068; cut-off not given, nearly all actives have IC50 up to about 30 µM); details: SU-DIPG-XXV viability
[17] = growth inhibition, single agent or in combination, cell-based, chromothripsis tumors, cisplatin or BGB combos (AID 1671449; in the data active means inhibition above about 80%;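 further: cells exposed for 96 hours; 0% = vehicle DMSO and 100% = killing by high DMSO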); details: LFS_MB_P medulloblastoma cells
[18] = growth inhibition, single agents and combos, ICB984, cell-based, cisplatin or BGB combos, synergistic combos for chromothripsis tumors (AID 1671451); details: ICB984 medulloblastoma cells, drug combinations, stronger effect = higher value;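 further: cells exposed for 96 hours before readout; 0% = vehicle DMSO and 100% = killing by high DMSO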

Chain of ATP-dependent translocase ABCB1 (Homo sapiens) (P08183 whole entry, looked up): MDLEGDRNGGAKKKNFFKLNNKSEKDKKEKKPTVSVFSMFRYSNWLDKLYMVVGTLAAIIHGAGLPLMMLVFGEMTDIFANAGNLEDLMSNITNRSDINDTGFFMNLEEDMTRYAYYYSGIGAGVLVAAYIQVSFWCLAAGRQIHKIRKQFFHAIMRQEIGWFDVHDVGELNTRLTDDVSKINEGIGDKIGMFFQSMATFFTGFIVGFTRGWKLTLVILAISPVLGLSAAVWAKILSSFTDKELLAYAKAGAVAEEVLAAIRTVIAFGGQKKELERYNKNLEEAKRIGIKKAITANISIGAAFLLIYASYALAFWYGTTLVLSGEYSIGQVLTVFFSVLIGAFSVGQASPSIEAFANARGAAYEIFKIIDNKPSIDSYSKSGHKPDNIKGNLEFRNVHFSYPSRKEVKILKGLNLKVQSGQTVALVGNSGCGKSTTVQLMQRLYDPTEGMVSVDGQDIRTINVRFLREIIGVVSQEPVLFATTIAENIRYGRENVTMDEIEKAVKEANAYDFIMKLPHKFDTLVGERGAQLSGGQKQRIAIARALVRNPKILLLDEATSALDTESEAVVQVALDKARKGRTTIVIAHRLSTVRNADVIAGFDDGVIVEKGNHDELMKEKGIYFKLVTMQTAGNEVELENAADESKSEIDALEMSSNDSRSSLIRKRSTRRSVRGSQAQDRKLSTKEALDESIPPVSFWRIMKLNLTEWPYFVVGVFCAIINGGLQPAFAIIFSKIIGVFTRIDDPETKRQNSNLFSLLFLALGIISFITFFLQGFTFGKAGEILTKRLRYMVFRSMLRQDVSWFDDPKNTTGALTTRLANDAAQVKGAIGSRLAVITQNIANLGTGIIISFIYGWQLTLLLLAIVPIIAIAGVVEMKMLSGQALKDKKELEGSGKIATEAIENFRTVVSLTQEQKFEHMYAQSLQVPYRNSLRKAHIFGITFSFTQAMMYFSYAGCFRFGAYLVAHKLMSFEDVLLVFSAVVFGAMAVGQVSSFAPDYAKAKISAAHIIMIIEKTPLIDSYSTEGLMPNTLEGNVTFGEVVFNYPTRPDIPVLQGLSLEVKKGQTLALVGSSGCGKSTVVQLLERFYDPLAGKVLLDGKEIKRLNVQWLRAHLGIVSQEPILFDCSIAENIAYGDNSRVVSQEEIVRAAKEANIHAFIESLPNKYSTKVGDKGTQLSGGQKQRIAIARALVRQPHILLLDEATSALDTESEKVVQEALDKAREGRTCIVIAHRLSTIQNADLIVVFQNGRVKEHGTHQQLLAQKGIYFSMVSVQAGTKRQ

For CN(C)CCOC(C)(c1ccccc1)c1ccccn1 (stereo not given), the inclusion score [1] was 2, the period change [2] was 0.205 h (inactive) and the inhibition [3] was -2% (inactive). For the same compound, the fluorescence ratio (interference) [4] was 1.1 (inactive), the z-score [5] was -0.0183 (inactive) and the outcome [6] was “inactive”.

For CC(C)NCC(O)c1cc(O)cc(O)c1 (stereo not given), the fluorescence slope change [7] was 14.9% (inactive), the inclusion score [1] was 2 and the period change [2] was -0.17 h (inactive). For the same compound, the inhibition [3] was -4% (inactive), the fluorescence ratio (interference) [4] was 0.9 (inactive) and the outcome [6] was “inactive”.

With CCCNC(C)C(=O)Nc1ccccc1C (stereo not given) the inclusion score [1] was 2, the period change [2] was -0.13 h (inactive) and the inhibition [3] was -1% (inactive). The fluorescence ratio (interference) [4] was 1 (inactive) and the outcome [6] was “inactive”.

In the case of CCCNC(=O)NS(=O)(=O)c1ccc(Cl)cc1, the fluorescence slope change [7] is reported as 6.6% (inactive), the inclusion score [1] is reported as 2 and the period change [2] is reported as 0.055 h (inactive). The inhibition [3] was -1% (inactive), the fluorescence ratio (interference) [4] was 1 (inactive) and the outcome [6] was “inactive”.

With CC(N=C(NC#N)Nc1ccncc1)C(C)(C)C (stereo not given) the fluorescence slope change [7] was 190% (active), the period change [2] was 0.07 h (inactive) and the inhibition [3] was -5% (inactive). The fluorescence ratio (interference) [4] was 1 (inactive), the z-score [5] was -0.52 (inactive) and the outcome [6] was “inactive”.

For CSc1ccc2c(c1)N(CCC1CCCCN1C)c1ccccc1S2 (stereo not given), the period change [2] was -0.225 h (inactive), the inhibition [3] was -3% (inactive) and the fluorescence ratio (interference) [4] was 0.9 (inactive). For the same compound, the outcome [6] was “inactive”.

With CC(=O)Nc1nnc(S(N)(=O)=O)s1 the inclusion score [1] was 2, the period change [2] was 0.15 h (inactive) and the inhibition [3] was -1% (inactive). The fluorescence ratio (interference) [4] was 1 (inactive) and the outcome [6] was “inactive”.

With CN(C)CCCN1c2ccccc2CCc2ccccc21 the period change [2] was 0.07 h (inactive), the inhibition [3] was -7% (inactive) and the fluorescence ratio (interference) [4] was 1 (inactive). The outcome [6] was “inactive”.

Compound NS(=O)(=O)c1cc2c(cc1C(F)(F)F)NCNS2(=O)=O has an inclusion score [1] of 2.

For CCN(CC)CCOC(=O)c1ccc(N)cc1, the inclusion score [1] was 1.5, the period change [2] was -0.065 h (inactive) and the inhibition [3] was 0% (inactive). The fluorescence ratio (interference) [4] was 1 (inactive) and the outcome [6] was “inactive”.

With CN(C)CCC[C@@]1(c2ccc(F)cc2)OCc2cc(C#N)ccc21 the z-score [5] was 0.314 (inactive).

For Cc1ccc(S(=O)(=O)NC(=O)NN2CCCCCC2)cc1, the fluorescence slope change [7] was 5.1% (inactive), the inclusion score [1] was 2 and the period change [2] was 0.08 h (inactive). For the same compound, the inhibition [3] was -1% (inactive), the fluorescence ratio (interference) [4] was 1 (inactive) and the outcome [6] was “inactive”.

For CC(CN1c2ccccc2Sc2ccccc21)N(C)C (stereo not given), the period change [2] was 0.14 h (inactive), the inhibition [3] was -2% (inactive) and the fluorescence ratio (interference) [4] was 1 (inactive). For the same compound, the outcome [6] was “inactive”.

Work on Nc1ccc(S(=O)(=O)c2ccc(N)cc2)cc1 yielded an inclusion score [1] of 2.

For CC[N+](C)(C)c1cccc(O)c1, the fluorescence slope change [7] was 82.5% (active), the inclusion score [1] was 2 and the period change [2] was 0.07 h (inactive). The inhibition [3] was -3% (inactive), the fluorescence ratio (interference) [4] was 1 (inactive) and the outcome [6] was “inactive”.

With Nc1nc(N)c2nc(-c3ccccc3)c(N)nc2n1 the period change [2] was 0.185 h (inactive), the inhibition [3] was -2% (inactive) and the fluorescence ratio (interference) [4] was 1 (inactive). The outcome [6] was “inactive”.

With CC(C)[N+](C)(CCOC(=O)C1c2ccccc2Oc2ccccc21)C(C)C the fluorescence slope change [7] was 80.1% (active), the inclusion score [1] was 2 and the period change [2] was 0.06 h (inactive). For the same compound, the inhibition [3] was 0% (inactive), the fluorescence ratio (interference) [4] was 1 (inactive) and the outcome [6] was “inactive”.

With O=C(CCCN1CC=C(n2c(=O)[nH]c3ccccc32)CC1)c1ccc(F)cc1 the fluorescence slope change [7] was 53.4% (active) and the z-score [5] was 0.0538 (inactive).

With CCCCC1=NC2(CCCC2)C(=O)N1Cc1ccc(-c2ccccc2-c2nn[nH]n2)cc1 the z-score [5] was 0.146 (inactive).

In the case of Cn1c(=O)c2[nH]cnc2n(C)c1=O, the fluorescence slope change [7] is reported as 7.6% (inactive) and 62.3% (active), the inclusion score [1] is reported as 1.5 and the period change [2] is reported as 0.14 h (inactive). The inhibition [3] was -2% (inactive), the fluorescence ratio (interference) [4] was 0.9 (inactive) and the outcome [8] was “inactive”. The outcome [9] was “inactive”, the outcome [10] was “inactive” and the outcome [11] was “inactive”. The outcome [12] was “inactive”, the outcome [13] was “inactive” and the outcome [14] was “inactive”. The outcome [15] was “inactive”, the outcome [16] was “inactive” and the outcome [6] was “inactive”. For the same compound, the inhibition ([17]; at 0.5 µM, stronger effect = higher value) was 15.2% (inactive) and -21.4% (inactive) and -26.2% (inactive), the inhibition ([17]; measured here: combination with BGB IC20, at 0.005 µM) was -5.83% and -14.3% and -19.1% and the inhibition ([17]; measured here: combination with BGB IC40, at 0.005 µM) was -32.6% and -34.3% and -25.4%. The inhibition ([17]; measured here: combination with BGB IC40, at 0.05 µM) was -28.1% and -16.1% and -10.3%, the inhibition ([17]; measured here: combination with cisplatin, at 0.5 µM, stronger effect = higher value) was 57.5% and -49.4% and -30.2% and the inhibition ([17]; measured here: combination with cisplatin, at 5 µM, stronger effect = higher value) was -12.8% and -12% and -12.6%. The inhibition ([18]; BGB IC20 combo, at 0.005 µM) was -1.06% and -2.94% and -4.47%, the inhibition ([18]; BGB IC40 combo, at 0.005 µM) was -42.4% and 6.67% and -13.1% and the inhibition ([18]; BGB IC40 combo, at 0.05 µM) was -45.5% and -37.4% and -12%. For the same compound, the inhibition ([18]; at 0.5 µM) was -27.5% (inactive) and -16.4% (inactive) and -30.3% (inactive), the inhibition ([18]; cisplatin combo, at 0.05 µM) was -49.6% and -37.4% and -12% and the inhibition ([18]; cisplatin combo, at 0.5 µM) was -29.5% and -23.4% and -59.1%. For the same compound, the inhibition ([18]; cisplatin combo, at 5 µM) was -24.5% and 11.4% and -42.2% and the inhibition ([18]; measured here: 5 uM single agent, at 5 µM) was -5.05% and -45.4% and 1.22%.

In the case of C[C@H]1C[C@@H]2[C@H]([C@@H](O)C[C@@]3(C)[C@H]2CC[C@]3(O)C(=O)CO)[C@@]2(C)C=CC(=O)C=C12, the fluorescence slope change [7] is reported as 127% (active), the outcome [8] is reported as “inactive” and the outcome [10] is reported as “inactive”. For the same compound, the outcome [12] was “inactive”, the outcome [13] was “inactive” and the outcome [15] was “inactive”. For the same compound, the outcome [16] was “inactive”.

Work on COc1ccc2cc(CCC(C)=O)ccc2c1 yielded an inclusion score [1] of 2.

With CC1=C(C(=O)O)N2C(=O)[C@@H](NC(=O)[C@H](N)c3ccccc3)[C@H]2SC1 the fluorescence slope change [7] was 94.6% (active) and the outcome [5] was “inactive”.

In the case of CN(C)c1ccc(O)c2c1C[C@H]1C[C@H]3[C@H](N(C)C)C(=O)C(C(N)=O)=C(O)[C@@]3(O)C(=O)C1=C2O, the fluorescence slope change [7] is reported as 103% (active), the inclusion score [1] is reported as 0 and the outcome [10] is reported as “inactive”. For the same compound, the outcome [14] was “inactive”, the outcome [15] was “inactive” and the outcome [16] was “inactive”.

In the case of C[C@@H]1O[C@@H](OC[C@H]2O[C@@H](Oc3c(-c4ccc(O)c(O)c4)oc4cc(O)cc(O)c4c3=O)[C@H](O)[C@@H](O)[C@@H]2O)[C@H](O)[C@H](O)[C@H]1O, the inclusion score [1] is reported as 2 and the z-score [5] is reported as 0.702 (inactive).

With C[C@]12C=CC(=O)C=C1CC[C@@H]1[C@@H]2C(=O)C[C@@]2(C)[C@H]1CC[C@]2(O)C(=O)CO the outcome [8] was “inactive”, the outcome [9] was “inactive” and the outcome [10] was “inactive”. For the same compound, the outcome [11] was “inactive”, the outcome [12] was “inactive” and the outcome [13] was “inactive”. The outcome [14] was “inactive”, the outcome [15] was “inactive” and the outcome [16] was “inactive”.
